# HCV inhibitor – qHTS Assay for Inhibitors of Hepatitis C Virus (HCV); Huh7.5.1 HCVcc-Cre infection, luciferase reporter, 44 h; Potency, µM (top dose mostly 41.8 µM), for inactives: top-dose activity change, negative = inhibition, hits mostly inhibitors; 3.4% of 340,000 active; also: potency is read from the fitted curve at half-maximal effect; % is scaled to controls: 0 for no effect and ±100 for the full control effect
#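 Seed cells (1,000/well) for 4 h; treat with compound and infect with HCVcc-Cre, moi about 0.5. Incubate 44 h, then detect luciferase activity.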
# LASV entry inh – qHTS for Inhibitors of binding or entry into cells for Lassa Virus | 1.2% of 300,000 active | Potency, µM (top dose mostly 37.9 µM), without a hit: top-dose activity change, negative = inhibition, most hits filed as inhibitors | AID 540256, 2011 | Lassa virus pseudotype entry inhibition, cell reporter; calls by dose curve; tested in HEK293 cells; also: potency is read from the fitted curve at half-maximal effect; % is scaled to controls: 0 for no effect and ±100 for the full control effect; nearly all actives have a fitted effect of over 50% in size
# Vaccinia mCherry – qHTS for Stage-Specific Inhibitors of Vaccinia Orthopoxvirus: mCherry Reporter Primary qHTS; Vaccinia virus mCherry reporter infection, fluorescence; Potency, µM (titrated, usually from 36.5 µM), for the others: top-dose activity change, negative = inhibition, most hits filed as inhibitors; 0.63% of 310,000 active; AID 720579, 2013; calls by dose curve; tested in A549 cells; also: potency is read from the fitted curve at half-maximal effect; % is scaled to controls: 0 for no effect and ±100 for the full control effect; nearly all actives have a fitted effect of over 35% in size
# Marburg entry inh – qHTS for inhibitors of binding or entry into cells for Marburg Virus. Marburg virus pseudotyped entry inhibition, cell reporter. 1.8% of 300,000 active. AID 540276, 2011. Potency, µM (doses to about 37.8 µM), for the others: at the highest dose activity change, negative = inhibition, most hits filed as inhibitors; calls by dose curve; tested in HEK293 cells; also: potency is read from the fitted curve at half-maximal effect; % is scaled to controls: 0 for no effect and ±100 for the full control effect
# Vaccinia Venus – qHTS for Stage-Specific Inhibitors of Vaccinia Orthopoxvirus: Venus Reporter Primary qHTS; Potency, µM (doses to about 36.5 µM), for the others: at the highest dose activity change, negative = inhibition, actives largely listed as inhibitors; Vaccinia virus Venus reporter expression, fluorescence; 0.46% of 330,000 active; AID 720580, 2013; calls by dose curve; tested in A549 cells; also: potency is read from the fitted curve at half-maximal effect; % is scaled to controls: 0 for no effect and ±100 for the full control effect; nearly all actives have a fitted effect of over 30% in size
# FMDV inh – High Throughput Screening for Foot and Mouth Disease Virus Antivirals; FMDV antiviral cell-based qHTS; Potency, µM (highest dose often 57.9 µM), without a hit: at the top dose activity change, negative = inhibition, actives largely listed as inhibitors; 1.2% of 410,000 active; calls by dose curve; tested in HEK293T cells; also: read-out not given here; potency is read from the fitted curve at half-maximal effect; % is scaled to controls: 0 for no effect and ±100 for the full control effect; nearly all actives have a fitted effect of over 45% in size
# HeLa G2M arrest – Cell cycle validation with wells to cells screening paradigm | 60% of 25 active | HeLa cell cycle G2/M arrest, Hoechst DNA content imaging | shares compounds with Marburg entry inh | Potency, µM, most hits filed as inhibitors
# WI-38 tox – High Content Assay for Compounds that inhibit the Assembly of the Perinucleolar Compartment: WI-38 Cytotoxicity; shares compounds with Marburg entry inh; WI-38 normal lung fibroblasts, ATPLite luminescence ATP viability, 24 h; Potency, µM (highest dose often 46.1 µM), inactives show top-dose activity change, negative = cytotoxicity, actives largely listed as inhibitors; 120 tested, under 10 active; AID 2729, 2010
# PNC inh conf – High Content Assay for Compounds that inhibit the Assembly of the Perinucleolar Compartment: Confirmation of PNC Inhibition | Potency, µM (series often up to 46.1 µM), for inactives: at the top dose activity, negative = PNC inhibition, usual class: inhibitors | 50% of 120 active | shares compounds with Marburg entry inh | PC3M PTB-GFP, PNC prevalence imaging, 16 h
# PC3M caspase – High Content Assay for Compounds that inhibit the Assembly of the Perinucleolar Compartment: PC3M Caspase 3/7 Activation; 120 tested, under 10 active; shares compounds with Marburg entry inh; PC3M-GFP caspase 3/7 activation, luminescence, 24 h; activity change, positive = activation, % at 46.1 µM; AID 2731, 2010
# An asterisk follows results filed as active; i = inactive; ? = inconclusive; . = not tested or not shown; ! = not active in a repeat; [ ] = remark or other dose. A selection: hits, their analogues and other compounds. The true share with any hit is near 5.3%. Unless noted, calls follow the shape of the dose curve; as a rule, active = well fitted curve in the direction sought with a large enough effect; inconclusive = small, poorly fitted or top-dose-only effect, or another doubt; inactive = no such curve, though single readings can be large; an effect the other way counts as inactive or inconclusive.
SMILES,HCV inhibitor,LASV entry inh,Vaccinia mCherry,Marburg entry inh,Vaccinia Venus,FMDV inh,others
c1ccc2c(c1)[nH]c1c(N3CCC4(CC3)OCCO4)ncnc12,7.08µM*,?,.,?,?,?,
CC(C)CNC(=O)CSc1nnc(-c2cccc(S(=O)(=O)N3CCCCC3)c2)o1,4.2%,-7.3%,?,-5.3%[46.1 µM],?,8.0%,WI-38 tox=-8.6%;PNC inh conf=-22.1%;PC3M caspase=-6.6
C=C(C)[C@H]1Cc2c(ccc3c2O[C@@H]2COc4cc(OC)c(OC)cc4[C@@H]2C3=O)O1,.,2.31µM*,.,0.58µM*,.,.,HeLa G2M arrest=0.631*
Cc1ccc(S(=O)(=O)Nc2cccc(C(=O)N3CCC(C(N)=O)CC3)c2)cc1,9.4%,.,.,.,.,34.0%,
CCN(CC)C(=O)CSc1nc2cc3c(cc2c(=O)n1Cc1ccc2c(c1)OCO2)OCO3,?,-3.1%,.,-0.4%,.,-12.9%,
CCCS(=O)(=O)c1ncc(Cl)c(C(=O)N2CCN(c3ccc(OC)cc3)CC2)n1,.,?,-16.5%[7.34 µM],.,-8.6%[7.34 µM],-12.2%,
Cc1cc[n+](C2=C([O-])c3ccccc3C(=O)/C2=N\S(=O)(=O)c2cccs2)cc1C,11.2µM*,?,-13.9%,?,-16.9%,-23.7%,WI-38 tox=-23.7%;PNC inh conf=?;PC3M caspase=?
COc1ccc2c(c[n+](C)c3c4cc5c(cc4ccc23)OCO5)c1OC,.,4.11µM*,?,7.3µM*,?,10µM*,
Cc1cnc(NC(=O)COc2cccc3c2OC(C)(C)C3)s1,?,0.708µM*,7.94µM*,?,1.3%,-10.8%,WI-38 tox=-4.3%;PNC inh conf=7.94µM*;PC3M caspase=-3.0
CCn1cc(C(=O)O)c(=O)c2c1CC(N1CCNCC1)=C(F)C2,.,.,.,-6.9%,.,.,
CN(C)CCCN1c2ccccc2Sc2ccc(Cl)cc21,?,23.1µM*,?,5.62µM*,?,?,HeLa G2M arrest=?
CSc1ncccc1C(=O)NCC1Cc2cc(F)cc(-c3cncnc3)c2O1 (centres undefined),.,.,-12.0%,.,-2.0%,-22.1%,
CCCSc1nc2sc3c(c2c(=O)n1-c1ccc(C)cc1)CCCC3,.,-0.1%[46.1 µM],-11.1%,.,-6.7%,-13.3%,
CCCCn1c(N)c(S(=O)(=O)c2ccc(C)cc2)c2nc3ccccc3nc21,?,?,-14.8%,10µM*,-29.1%,20.9%,
Cc1nn2c(=O)cc(COC(=O)c3cccc(NC(=O)COc4ccc(C)c(C)c4)c3)nc2s1,.,10.5%[46.1 µM],-13.1%,.,-6.7%,15.3%,
COc1ccc(-c2nc(C)c(CCNC(=O)C(=O)Nc3ccccc3OC)s2)cc1,.,6.4%[46.1 µM],-9.1%,.,-6.4%,-11.3%,
CC1=NS(=O)(=O)c2cc(Cl)ccc2N1,3.0%[8.37 µM],?,-0.2%,13µM*!,-8.5%,43.3%,
CCc1ccc2[nH]c(=O)c(CN(CCCN3CCOCC3)C(=O)Nc3cccc(Cl)c3)cc2c1,10µM*,?,.,17.8µM*,?,?,
COc1cccc2c1C(=O)/C(=C\c1ccc(N(C)C)cc1)C2,.,.,-23.8%,.,212.7%,.,
O=C(Nc1ccc(Cl)cc1)Nc1ccc2c(c1)N1CCN=C1S2,10µM*,?,-21.0%,-22.5%,?,0.0%,
Nc1ccc(Br)cc1Br,-1.1%,.,i,.,-9.6%,64.7%,
FC(F)Sc1ccc(NC(=S)NC(c2ccccc2)c2ccccc2)cc1,?,?,.,18.3µM*,.,?,
Cc1cc(Cl)ccc1NC(=S)N(CCCN1CCOCC1)Cc1cccs1,-2.8%,19.1%,-27.4%,?,-11.2%,12.0%,
COc1ccc(NC(=O)CSC2=Nc3ccccc3C3=NC(CCC(=O)NCCc4ccccc4)C(=O)N23)c(OC)c1 (centres undefined),.,-15.1%[46.1 µM],-15.0%,.,-12.3%,?,
CCNc1nc2c(c(=O)n(C)c(=O)n2C)n1Cc1ccc(F)cc1,.,?,-8.4%,.,-17.5%,?,
SMILES,HCV inhibitor,LASV entry inh,Vaccinia mCherry,Marburg entry inh,Vaccinia Venus,FMDV inh,others
CC(=O)Oc1c(Br)cc(N(C(C)=O)S(=O)(=O)c2ccccc2)c2ccccc12,?,.,.,.,.,-2.0%,
Cc1ccc(NC(=S)NCCc2ccc(S(N)(=O)=O)cc2)cc1C,?,-0.5%,-9.1%,-14.2%,-9.2%,-21.3%,WI-38 tox=-4.6%;PNC inh conf=32.5%;PC3M caspase=-4.4
Cc1cc(C)cc(Nc2nc3ccc(C)cc3n3cnnc23)c1,-19.3%,?,-21.2%,?,-23.1%,-9.1%,
COc1cc(/C=N/NC(=O)c2ccc(CSc3nc4ccccc4[nH]3)cc2)cc(OC)c1OC,?,?,-1.4%,?,-18.1%,?,WI-38 tox=5.4%;PNC inh conf=-10.8%;PC3M caspase=-15.7
COCc1cc(=O)n2[nH]c(C)c(-c3ccc(Cl)cc3)c2n1,.,.,10µM*,.,?,?,
Cc1sc2nc(C3CC3)nc(SCC(=O)N3c4ccccc4CC3C)c2c1C (centres undefined),11.2µM*,1.83µM*,.,4.11µM*,.,-2.6%,WI-38 tox=-0.6%;PNC inh conf=7.08µM*;PC3M caspase=-1.3
CC(=O)O[C@H]1C(=O)[C@@]2(C)C([C@H](OC(=O)c3ccccc3)[C@]3(O)C[C@H](OC(=O)[C@H](O)[C@@H](NC(=O)c4ccccc4)c4ccccc4)C(C)=C1C3(C)C)[C@]1(OC(C)=O)CO[C@@H]1C[C@@H]2O (some centres undefined),.,?,-14.4%[20.9 µM],0.251µM*,-20.9%[20.9 µM],-16.3%[39.8 µM],HeLa G2M arrest=0.0126*
CC(=O)c1ccc(F)c(-c2cc(C)cc3c2OC(CNC(=O)c2csc(C)n2)C3)c1 (centres undefined),.,.,-19.2%,.,-14.6%,-17.1%,
CC1(C(=O)N/N=C/c2ccc([N+](=O)[O-])o2)CC1(Br)Br (centres undefined),?,12.6µM*,?,?,6.31µM*,-20.5%,
O=C(COc1ccc(Cl)cc1Br)NC(=O)NCc1ccccc1,-0.5%,?,-2.7%,4.2%[46.1 µM],-7.1%,14.2%,

# Compound activity deposited in PubChem by National Center for Advancing Translational Sciences (NCATS).
